Screens deposited in PubChem by Broad Institute.
Compounds with a hit are over-represented: about 1.4% of the library has one in this group of screens.
ARNT-TACC3 inh: disruptors of ARNT/TACC3 protein interaction, primary screen, biochemical, AlphaScreen, single concentration; Transforming acidic coiled-coil-containing protein 3 (Homo sapiens), Q9Y6A5; AlphaScreen His-ARNT PAS-B/GST-TACC3 binding, luminescence; TACC3 fragment carries E629A point mutation; AID 623870, 2012; inhibition, % at 9.99 µM; 390,000 tested, 0.66% active;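 active means mean inhibition of replicates at least 50% and at least half of replicates each reaching 50%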
Statin myotox sup: suppressors of statin myotoxicity in C2C12 myotubes, primary screen, cell-based, single point, plate reader | C2C12 myotubes + simvastatin, ATP luminescence, 48 h; scaled: DMSO 0, geranylgeraniol control 100 | rescue of ATP level, % at 7.49 µM | 330,000 tested, 0.78% active;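 active means mean ATP rescue above about 67%, or every replicate alone reaching that limit, limit read from the data, passing the limit was not always enough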;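 further: myotubes were challenged with 10 µM simvastatin during compound exposure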
PglD DTNB: C. jejuni PglD acetyltransferase inhibitors, primary screen, biochemical, DTNB colorimetric, single point. purified PglD enzyme, DTNB colorimetric CoA detection. inhibition, % at 12.5 µM. AID 602405, 2012. 360,000 tested, 0.098% active. UDP-N-acetylbacillosamine N-acetyltransferase PglD (Campylobacter jejuni); in the data active means inhibition above about 16%, passing the limit was not always enough
F508del corr: F508del CFTR correction, initial screen, CFBE line, single point. 350,000 tested, 0.36% active. CFBE cells, YFP halide quenching; stimulated with forskolin plus potentiator P3; % fluorescence drop versus neutral controls. activity (quench increase), % at 7.58 µM;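 active means mean added fluorescence quench of at least 8% versus neutral control, with both replicates also reaching 8%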;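 further: cells transiently co-express mutant CFTR-F508del with the halide-sensitive YFP; corrector assay measuring rescue of mutant channel to the surface after 24 h compound exposure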
Each line names hits and unclear results; the compound was inactive in the other large screens.

O=C(Nc1nnc2n1CCS2)c1ccc(Br)o1	ARNT-TACC3 inh 45.6
CO[C@H]1CN(C)C(=O)c2ccc(NC(C)=O)cc2OC[C@H](C)N(C(=O)C2CC2)C[C@@H]1C	none (no result: ARNT-TACC3 inh, Statin myotox sup, PglD DTNB)
O=C(N/N=C/c1c(O)ccc2ccccc12)c1ccc(Br)o1	F508del corr 12
O=C(C[C@H]1C[C@H]2c3cc(NC(=O)CC4CC4)ccc3O[C@H]2[C@@H](CO)O1)NCc1cccc(F)c1	none
CCCCC(=O)NNC(=S)NC(=O)c1ccc(C)cc1	none (no result: Statin myotox sup, PglD DTNB)
C/C=C/c1ccc([C@@H]2[C@H](CO)N(C(=O)CN(C)C)C23CN(C(=O)C2CC2)C3)cc1	none (no result: ARNT-TACC3 inh, Statin myotox sup, PglD DTNB)
O=C(NCCCn1ccnc1)Nc1ccc(Cl)cc1	none (no result: PglD DTNB, F508del corr)
O=C(N/N=C/c1ccncc1)c1ccncc1	none
CCCN(CCC)C(=O)Cn1c(=O)n(CCCCC(=O)NC2CCCC2)c(=O)c2ccccc21	Statin myotox sup 97 (no result: F508del corr)
COc1cccc(NC(=O)c2cccc(OC)c2OC)c1	Statin myotox sup 116 (no result: F508del corr)
COc1ccc(S(=O)(=O)Nc2ccc3c(c2)C(=O)N([C@H](C)CO)C[C@H](C)[C@H](CN(C)S(=O)(=O)c2ccc(F)cc2)OCCCC[C@H](C)O3)cc1	Statin myotox sup 107
C=CCn1c(COc2cccc(C)c2)nnc1SCC(=O)c1c(N)n(C)c(=O)n(C)c1=O	none (no result: PglD DTNB)
CC(=O)Nc1ccc(Oc2nc(-c3ccccn3)nc3ccccc23)cc1	ARNT-TACC3 inh 58 (no result: Statin myotox sup, PglD DTNB)
C[C@@H]1CN([C@H](C)CO)C(=O)c2cc(NC(=O)Nc3ccc(F)cc3)ccc2O[C@@H](C)CCCCO[C@@H]1CN(C)Cc1ccncc1	none
CN(C)S(=O)(=O)c1ccc2c(c1)/C(=C/c1cc3c([nH]1)CCCC3)C(=O)N2	F508del corr 8.6
Cc1ccc(S(=O)(=O)N2CCN(C(=O)C3Cc4ccccc4CN3C(=O)c3ccco3)CC2)cc1 (configuration not stated)	Statin myotox sup 98 (no result: F508del corr)
O=C(CCc1ccccc1)Nc1ccc(N2CCOCC2)c(Cl)c1	Statin myotox sup 112.7 (no result: PglD DTNB, F508del corr)
O=C(CCSc1nc(-c2ccco2)cc(C(F)(F)F)n1)Nc1ccc2c(c1)OCO2	Statin myotox sup 96 (no result: ARNT-TACC3 inh, F508del corr)
COc1ccccc1NC(=O)N1C[C@H]2[C@@H](c3ccccc31)[C@H](CO)N2C(=O)c1ccccc1	none
CC=Cc1ccc2n(c1=O)C[C@H]1[C@H](CO)[C@@H](C(=O)NCCc3ccncc3)[C@@H]2N1CCC(F)(F)F (mixture of isomers)	none (no result: ARNT-TACC3 inh, PglD DTNB, F508del corr)
O=C(CN1C(=O)CCC1=O)Nc1ccc2c3c(cccc13)CC2	Statin myotox sup 92 (no result: F508del corr)
COCC(=O)N1[C@H](C#N)[C@H](c2ccccc2-c2cccc(OC)c2)[C@H]1CO	none (no result: ARNT-TACC3 inh, Statin myotox sup, PglD DTNB)
O=C(O)CCCN1C(=O)/C(=C/c2ccc(-c3nc4ccccc4s3)o2)SC1=S	none (no result: F508del corr)
O=S(=O)(Nc1ccc(Cl)cc1NS(=O)(=O)c1ccccc1)c1ccccc1	none
CCN(CC)C1=CC2=CC(=C(C#N)C#N)CCC2CC1 (configuration not stated)	F508del corr 40 (no result: Statin myotox sup, PglD DTNB)
O=C(Cn1ccccc1=S)c1ccc(Cl)c(Cl)c1	none (no result: ARNT-TACC3 inh, Statin myotox sup)
COc1ccc(S(=O)(=O)NCc2cccs2)cc1	none (no result: F508del corr)
CCCCN1C(=O)CC(C(=O)OCC)=C1C	F508del corr 11.0
O=C(N[C@H]1CC[C@H](CCn2cc(C3(O)CCCC3)nn2)O[C@@H]1CO)C1CC1	none
COCCCNC(=O)c1c(NC(=O)C2COc3ccccc3O2)sc2c1CCCC2 (configuration not stated)	Statin myotox sup 96 (no result: ARNT-TACC3 inh, F508del corr)
COCC#Cc1ccc([C@H]2[C@@H](CO)N3C(=O)CN(C(=O)c4cccnc4)C[C@@H]23)cc1	none (no result: ARNT-TACC3 inh, Statin myotox sup, PglD DTNB)
CC(NC(=O)c1cc(S(=O)(=O)N2CCOCC2)ccc1F)c1ccc(-n2ccnc2)cc1 (configuration not stated)	F508del corr 11 (no result: ARNT-TACC3 inh)
O=C(c1ncn(Cc2ccccc2)c1C(=O)N1CCN(c2ccccc2)CC1)N1CCN(c2ccccc2)CC1	none
N#CCc1c(C#N)c(N)nc(N2CCN(S(=O)(=O)c3ccccc3)CC2)c1C#N	Statin myotox sup 83.6 (no result: F508del corr)
COc1ccc(S(=O)(=O)N[C@H]2CC[C@H](CC(=O)NCCc3ccccc3)O[C@@H]2CO)cc1	none
O=c1[nH]c(Nc2ccccc2)cc2ccccc12	none (no result: Statin myotox sup, PglD DTNB, F508del corr)
COc1ccc(CN2[C@@H](CO)[C@@H]3c4ccccc4N(C(=O)CC(F)(F)F)C[C@@H]32)cc1	none
N#CCCN1CCNCC1	Statin myotox sup 132 (no result: F508del corr)
FC(F)(F)c1cccc(-c2nnc(-c3ccccc3)c(N3CCOCC3)n2)c1	Statin myotox sup 134.4 (no result: F508del corr)
NCCCNC(=O)c1ccc(/C=N/O)nc1	ARNT-TACC3 inh 78.1
Cc1cccc(C(=O)Nc2nnc(-c3ccc(C(C)(C)C)cc3)s2)c1	Statin myotox sup 82.9 (no result: F508del corr)
COc1ccccc1N(C)S(=O)(=O)c1ccc(C(=O)Nc2ncc(C)s2)cc1	none (no result: ARNT-TACC3 inh, PglD DTNB)
O=C(C[C@H]1C[C@@H]2c3cc(NC(=O)CC4CC4)ccc3O[C@@H]2[C@@H](CO)O1)NCc1cccc(F)c1	ARNT-TACC3 inh active
CCC(=O)N(C)C[C@H]1Oc2cc(C#CCN(C)C)ccc2S(=O)(=O)N([C@@H](C)CO)C[C@@H]1C	none
Cc1occc1C(=O)N/N=C/c1c(O)ccc2ccccc12	F508del corr 10 (no result: ARNT-TACC3 inh)
C[C@H](CO)N1C[C@H](C)[C@H](CN(C)Cc2ccc(C(=O)Nc3ccccc3N)cc2)Oc2ccc(NC(=O)Cn3cnnn3)cc2CC1=O	none (no result: ARNT-TACC3 inh, Statin myotox sup, PglD DTNB)
COCCCN=C1NN=C(c2cc(C)n(Cc3ccco3)c2C)CS1	F508del corr 18 (no result: Statin myotox sup, PglD DTNB)
CN(C)C(=O)C[C@@H]1C=C[C@@H](NC(=O)Nc2cccc(F)c2)[C@@H](CO)O1	none
O=C(NC12CC3CC(CC(C3)C1)C2)c1ccc(-c2ccccc2Cl)o1	ARNT-TACC3 inh active (no result: F508del corr)
Cc1ccc(-c2nc3ccccc3[nH]2)cc1NC(=O)c1ccco1	Statin myotox sup 116.0 (no result: F508del corr)
CCCNC(=O)c1onc(CSc2ccc(Cl)cc2)c1C(=O)NCCC(C)C	Statin myotox sup 75
CCCc1cn([C@H]2C[C@@H]3O[C@@H](CO)CC[C@@H]3O[C@@H]2CCc2ccc(-c3cccc(OC)c3)cc2)nn1	none (no result: ARNT-TACC3 inh, Statin myotox sup, PglD DTNB)
O=C(O)C[C@H]1C[C@H]2c3cc(NC(=O)NC4CCCCC4)ccc3O[C@H]2[C@H](CO)O1	none
O=[N+]([O-])c1ccc(Sc2cccc3cccnc23)cc1	none
Cc1ccc(N2N=C(C(=O)O)CCC2=O)cc1Cl	Statin myotox sup 124
CC=Cc1ccc2n(c1=O)C[C@@H]1[C@@H](CO)[C@H](C(=O)N3CCOCC3)N(CC3CC3)[C@H]21 (mixture of isomers)	none (no result: F508del corr)
O=C(CN1CCOCC1)N1CCCCN2[C@H](CO)[C@H](c3ccc(C#Cc4ccccc4)cc3)[C@@H]2C1	none (no result: Statin myotox sup)
CCCSc1nc2c(cnn2-c2ccc(C)c(C)c2)c(=O)[nH]1	none
O=C1CCC(CCc2nc3ccccc3[nH]2)(c2ccccc2)C(=O)N1 (configuration not stated)	F508del corr 11
NC(=O)NC(=O)CSc1nc(-c2ccccc2)c(-c2ccccc2)n1CC1CCCO1 (configuration not stated)	Statin myotox sup 139.5 (no result: F508del corr)
COc1ccc(C)cc1S(=O)(=O)N(C)CC(=O)NC1CCCCC1	none (no result: Statin myotox sup, F508del corr)
O=C(CN(Cc1ccccc1Cl)S(=O)(=O)c1ccc(Cl)cc1)N/N=C/c1ccc(C(=O)O)cc1	ARNT-TACC3 inh 51
